Assay outcomes from PubChem.
USP30 block: inhibitors of human USP30 deubiquitinase; 47,000 compounds, 5.3% hits; purified USP30, Ub-rhodamine cleavage fluorescence; AID 1645860; inhibition, % at 25 µM; Q70CQ3
USP8 block: inhibitors of human USP8 deubiquitinase. P40818. purified USP8, Ub-rhodamine cleavage fluorescence, 30 min. inhibition, % at 20 µM. 47,000 compounds, 4.2% hits. AID 1645853
Target sequence (P40818 whole entry, looked up): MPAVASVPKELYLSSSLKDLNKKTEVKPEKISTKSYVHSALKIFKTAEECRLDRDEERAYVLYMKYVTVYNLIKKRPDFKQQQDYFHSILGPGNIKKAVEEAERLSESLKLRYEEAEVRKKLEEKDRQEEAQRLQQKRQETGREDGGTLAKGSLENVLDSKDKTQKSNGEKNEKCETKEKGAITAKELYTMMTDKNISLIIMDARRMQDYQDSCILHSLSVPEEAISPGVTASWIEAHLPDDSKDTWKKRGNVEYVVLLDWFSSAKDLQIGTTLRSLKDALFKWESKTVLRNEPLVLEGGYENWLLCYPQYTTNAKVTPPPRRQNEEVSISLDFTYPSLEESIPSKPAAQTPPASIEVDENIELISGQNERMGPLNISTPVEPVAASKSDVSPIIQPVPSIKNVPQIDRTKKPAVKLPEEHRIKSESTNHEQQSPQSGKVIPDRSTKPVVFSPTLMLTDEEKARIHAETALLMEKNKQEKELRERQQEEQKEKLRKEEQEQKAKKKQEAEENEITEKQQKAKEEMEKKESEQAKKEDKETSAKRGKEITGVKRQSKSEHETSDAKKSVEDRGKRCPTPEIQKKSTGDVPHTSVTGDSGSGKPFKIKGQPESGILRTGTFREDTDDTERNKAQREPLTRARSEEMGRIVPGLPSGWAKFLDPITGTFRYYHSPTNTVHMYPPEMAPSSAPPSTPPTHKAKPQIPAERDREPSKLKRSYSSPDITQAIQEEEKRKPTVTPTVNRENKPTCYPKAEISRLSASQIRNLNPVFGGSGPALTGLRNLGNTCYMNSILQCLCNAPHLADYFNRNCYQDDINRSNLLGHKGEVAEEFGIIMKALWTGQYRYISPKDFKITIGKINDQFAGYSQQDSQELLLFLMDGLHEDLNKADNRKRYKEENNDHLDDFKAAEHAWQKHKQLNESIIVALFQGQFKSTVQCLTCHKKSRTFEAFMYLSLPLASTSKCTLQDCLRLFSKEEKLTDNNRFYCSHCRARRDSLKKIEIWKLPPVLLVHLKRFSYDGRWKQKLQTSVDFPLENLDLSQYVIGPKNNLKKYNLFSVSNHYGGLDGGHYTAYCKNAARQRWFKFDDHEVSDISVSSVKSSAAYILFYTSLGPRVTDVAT
USP28 block: human USP28 deubiquitinase inhibition. purified USP28, Ub-rhodamine cleavage fluorescence, 30 min. inhibition, % at 25 µM. Q96RU2. 47,000 compounds, 3% hits
USP17 block: inhibitors of human USP17 deubiquitinase | A8MUK1 | purified USP17, Ub-rhodamine cleavage fluorescence, 3 h | inhibition, % at 50 µM | 47,000 compounds, 6.5% hits | AID 1645855
* hit, by the source's call; nt = not tested or not shown. A selection: hits, their analogues and other compounds. The true share with any hit is near 13%. No stated cut-off is given here; in the data, active means inhibition above about 30%; inactive means the rest.

SMILES	USP30 block	USP8 block	USP28 block	USP17 block
Cn1c(=O)c2c(-c3ccncc3)cc(-c3ccccc3)nc2n(C)c1=O	9	13	0	10
Cc1c(C)c2ccc(OCC(=O)NCc3ccccn3)c(C)c2oc1=O	46*	2	15	40*
Cc1cc(C)n(-c2ccc(C(=O)NCc3cn4cc(C(F)(F)F)cc(Cl)c4n3)cc2)n1	0	-3	19	37*
COc1ccccc1CNC(=O)CCCCn1c(=O)c2ccccc2n(CC(=O)Nc2ccc(C)cc2C)c1=O	42*	46*	16	21
Cc1ccc(-n2nc(C)c3c2NC(=O)[C@@H](NC(=O)c2ccccc2)[C@@H]3c2cccc(C)c2)cc1	9	-1	6	9
COc1ccc(C2(c3nnc(-c4ccc5ccccc5n4)o3)CCOCC2)cc1	-9	6	-10	-19
Cc1ccc(S(=O)(=O)Nc2cccc(Cl)c2)cc1NC(=O)CCC(=O)c1ccc(Cl)cc1	18	7	-12	0
COc1ccc(NC(=O)Cn2cc(C(=O)c3ccc(F)cc3)c(=O)c3cc(C)ccc32)cc1OC	-1	55*	-14	25
O=C1CC(c2ccco2)Cc2nc(NCc3ccco3)ncc21 (stereo unspecified)	-113	-4	-16	34*
Cn1ccc2cc(CCC(=O)NCc3cc(F)cc(F)c3)ccc21	-274	-59	-90	-74
COc1ccc(Nc2nc(C(=O)NCc3ccc4c(c3)OCO4)cc3occc23)cc1	-37	67*	25	63*
Cc1cc(F)ccc1NC(=O)CCn1cnc2ccccc2c1=O	-21	-4	-11	-40
c1coc(-c2cc3nc(NCCCn4ccnc4)ccn3n2)c1	-92	15	23	46*
Cc1cc(=O)n(CC(=O)Nc2ccc(C)c(C)c2)c(N2CCCC2)n1	35*	-1	6	10
COc1ccc(C(=O)N(Cc2ccc(C)cc2)Cc2ccco2)cc1	34*	12	30	33*
O=C(Nc1cccc(C(F)(F)F)c1)c1nn(C2CCS(=O)(=O)C2)c2c1CCCC2 (stereo unspecified)	31*	-1	1	10
Cc1cc(N2CCN(c3ncccn3)CC2)nc2ccc(NC(=O)c3ccco3)cc12	58*	29	68*	67*
O=S1(=O)CCN(Cc2ccccc2)c2c(F)nc(N3CCCCC3)c(F)c21	-22	87*	-9	53*
O=c1[nH]c2c(cc1CNCCc1ccccc1)c(-c1ccc(F)cc1)nn2-c1ccccc1	-26	66*	-15	nt
O=C(/C=C/c1c(F)cccc1Cl)N1CCc2ccccc2C1	29	93*	43*	75*
C[C@]12CN(Cc3cccc4cccnc34)C[C@H]1NC(=O)c1ccccc1C2=O	-5	44*	0	18
COc1ccc(C(=O)CS(C)(=O)=O)cc1	14	4	9	6
COc1cccc(CNC(=O)c2ccc3c(=O)nc4c(-c5cccc(C)c5)n[nH]n4c3c2)c1	-68	43*	-28	-56
COc1ccc(C(=O)Nc2cccc(-c3nc4ncccc4o3)c2)cc1	-19	-1	-7	-9
Cc1nc(C2CCCN2C(=O)c2ccccn2)nc2c1CC(=O)N2CCc1ccccc1F (stereo unspecified)	-320	61*	-60	7
SMILES	USP30 block	USP8 block	USP28 block	USP17 block
Cc1cc(C)n(-c2ccc(C(=O)Nc3nc4c(s3)CN(C)CC4)cc2)n1	-295	-13	-12	8
Cc1ccc(-c2onc(C)c2C)cc1S(=O)(=O)NCc1ccccc1	35*	11	15	22
COc1cccc(C(=O)Nc2nc3ccc(S(=O)(=O)N4CCOCC4)cc3s2)c1OC	nt	7	nt	47*
CN1CCN(C(=O)c2ccc3ccc(N(C)c4ccccc4)n3c2)CC1	-191	-16	-74	-64
CC(=O)Nc1ccc(-n2cnc(C(=O)N3CCCCCC3)c2)nc1	-1	-3	-2	-6
Fc1ccc(-c2cc3n(c2)CCc2cc4c(cc2-3)OCO4)cc1	-234	47*	-31	-23
CCOc1ccc(CN2CCC3(CC2)c2ncc(-c4cccnc4)n2CCN3C)cc1	6	-19	2	-2
CCc1ccc(S(=O)(=O)c2cn(CC(=O)Nc3ccccc3)c3ccccc3c2=O)cc1	-58	77*	-18	-26
Cc1ccccc1Cn1cc(S(=O)(=O)N2CCCCCC2)ccc1=O	37*	14	10	21
CN(C)CCNC(=O)c1ccc2nc(-n3cccc3)sc2c1	-7	-6	-9	-9
COc1ccc(-c2cc3c(=O)n(CC(=O)Nc4ccccc4Cl)ccn3n2)cc1	6	-2	10	55*
O=S(=O)(NCCc1nc2cccnc2n1C1CCCCC1)c1ccc(Cl)cc1	-229	-46	-64	-64
COc1cc(C(=O)NCc2ccc(-c3nc4cnccc4o3)cc2)cc(OC)c1OC	2	18	6	11
CCOC(=O)N1CCC(NCc2c(C(=O)O)n(Cc3ccc(C)cc3)c3ccccc23)CC1	0	-5	3	11
CCOc1ccc(NC(=O)Cn2cnc(S(=O)(=O)N3CCc4ccccc43)c2)cc1	11	1	48*	80*
Cn1cc(-c2cnc3n2CCC32CCN(C(=O)Nc3ccccc3)CC2)cn1	-6	-145	-8	-33
COc1ccc(-c2cc(C(=O)NCCc3ccc(S(N)(=O)=O)cc3)c3ccccc3n2)cc1	-50	53*	20	-5
O=C(CCCC(=O)c1ccccc1)Nc1ccc2c(c1)CCC2	4	-43	8	17
Cc1cc(OCC(=O)N2CCCC(C)C2)nc(-c2ccc(F)cc2)n1 (stereo unspecified)	10	-206	-8	0
Cc1ccc(C)c(NC(=O)c2c(C)sc3c(=O)n(C(C)C)cnc23)c1	45*	8	-2	44*
O=C(Nc1ccc(S(=O)(=O)N2CCCC2)cc1)c1ccc(N2CCCC2=O)cc1	16	-106	28	-5
COc1cc(NC(=O)C(Cc2ccccc2)NC(=O)C2CCCCC2)cc(OC)c1OC (stereo unspecified)	1	-15	-1	2
COc1ccc(NC(=O)CN2CCCCCC2)c(OC)c1	1	-14	-2	-1
Cc1cc(NC(=O)Cn2c(=O)n(Cc3ccco3)c(=O)c3ccc(C(=O)NCCc4ccccc4)cc32)n[nH]1	74*	87*	84*	82*
CCOC(=O)c1ccc(NC(=O)COc2cccc3c2CCN(Cc2cccnc2)C3=O)cc1	4	-3	32*	4
Cn1c2ccc(F)cc2c2ncn(Cc3ccc4c(c3)OCO4)c(=O)c21	28	32*	15	27
CC(=O)c1ccc(NC(=O)C2CC(=O)Nc3nc(SCc4ccccc4)nn32)cc1 (stereo unspecified)	4	15	7	-2
Cc1ccccc1NC(=O)Cn1c(=O)n(C2CCCCC2)c2ncccc21	-67	-30	-22	-51
CCCCOc1ccc(-c2cc3c(N4CCN(c5ccccn5)CC4)nccn3n2)cc1	-18	2	0	0
CNC(=O)[C@@]12CCC3(CCN(C(=O)NC(C)C)CC3)[C@@H]1CN(C)C2	5	-1	0	-22
